Active and inactive are the calls of the source.

The source of these data is PubChem BioAssay.

Experiment [1] relates to Human papillomavirus type 1a protein E7 (residues 44-93). As to the kind of experiment: small molecules binding HPV E7 44-93 – biochemical, small-molecule microarray, residues 44-93, 635 nm fluorescence, primary screen (AID 1108).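 Also: E7 fragment applied at 1 µg/mL in TBST for 1 h at 4 C; score combines spot fluorescence with its signal to noise ratio.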 The note with it: fluorescence 635 nm, higher = more signal.
Experiment [2] can be described thus: hepatitis C replication reporter changes, two-sided – Huh7 cells, luciferase reporter, HCV replication inhibitor project, primary screen (AID 1109).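 Also: huh7 hepatoma cells harbouring a luciferase neomycin HCV replicon reporter; luciferase luminescence as measure of HCV replicon replication; test concentration not given here.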 The note with it: Huh7 HCV replicon luciferase reporter, 48 h; higher = more signal. (A reporter such as luciferase makes a cellular process visible.)
The target of experiment [3] is Left-right determination factor 2 (Homo sapiens) (UniProt O00292). Put plainly: small molecules binding LEFTY2 protein – biochemical, small-molecule microarray, 635 nm fluorescence scan, primary screen (AID 1110). The note with it: higher = more signal.
Left-right determination factor 2 (Homo sapiens), sequence (O00292 whole entry, looked up): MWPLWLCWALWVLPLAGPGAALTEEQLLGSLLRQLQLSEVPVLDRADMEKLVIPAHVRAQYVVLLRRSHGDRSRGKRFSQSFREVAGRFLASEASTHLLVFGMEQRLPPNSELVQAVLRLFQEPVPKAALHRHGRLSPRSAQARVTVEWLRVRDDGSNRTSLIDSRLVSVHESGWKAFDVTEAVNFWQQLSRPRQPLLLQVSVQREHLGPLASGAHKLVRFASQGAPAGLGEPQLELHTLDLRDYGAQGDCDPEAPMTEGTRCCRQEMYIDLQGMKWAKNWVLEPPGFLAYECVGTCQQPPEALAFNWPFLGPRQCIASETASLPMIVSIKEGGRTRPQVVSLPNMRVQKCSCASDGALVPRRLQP
Experiment [4] concerns the target Calmodulin-1 (Homo sapiens) (UniProt P0DP23). As to the kind of experiment: small molecules binding calmodulin-1 with EGTA – biochemical, small-molecule microarray, Cy5-labelled CALM1, profiling panel (AID 1111).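 Also: labelled calmodulin applied in Tris saline Tween buffer holding calcium plus EGTA and DTT.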 The note with it: Cy5-CALM1 binding fluorescence, higher = more signal.
Experiment [5] has the same target. As to the kind of experiment: small molecules binding Ca-loaded calmodulin-1 – biochemical, small-molecule microarray, Cy5-labelled CALM1, plus calcium, artefact control for SMM control-protein annotation, profiling panel (AID 1112).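 Also: score merges spot fluorescence with signal to noise from triplicate slides.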 To be noted: Cy5-CALM1 binding fluorescence, higher = more signal.
Experiment [6] can be described thus: probe aWnt5a binding to arrayed compounds – biochemical, biotinylated probe, 635/667 nm fluorescence, primary screen (AID 1113).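 Also: score merges 667 nm fluorescence intensity with signal-to-noise per printed feature.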 The note with it: small-molecule microarray, higher = more signal.
A short description of experiment [7]: probe aShh binding to arrayed compounds – biochemical, biotinylated probe, 635/667 nm fluorescence, primary screen (AID 1114).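 Also: probe is biotin-labelled aShh protein from a stem cell growth factor screen; measures binding of labelled protein to compounds printed on the slide; score merges feature fluorescence at 667 nm with signal-to-noise.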 To be noted: small-molecule microarray, higher = more signal.
The nature of experiment [8]: probe aNog binding to arrayed compounds – biochemical, biotinylated probe, 635/667 nm fluorescence, primary screen (AID 1115).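 Also: probe is biotinylated aNog protein used at 0.15 µg/mL for 1 h at 4 C; z-score combines 667 nm fluorescence of each spot with its signal to noise.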 To be noted: small-molecule microarray, higher = more signal.
The target in experiment [9] is Torsin-1A-interacting protein 1 (Homo sapiens) (UniProt Q5JTV8). As to the kind of experiment: compound microarray binding of lysate hLAP1 – cell lysate, small-molecule microarray, COS7 lysate, 635/667 nm fluorescence, primary screen (AID 1116). The note with it: 635 nm fluorescence, higher = more signal.
Torsin-1A-interacting protein 1 (Homo sapiens), sequence (Q5JTV8 whole entry, looked up): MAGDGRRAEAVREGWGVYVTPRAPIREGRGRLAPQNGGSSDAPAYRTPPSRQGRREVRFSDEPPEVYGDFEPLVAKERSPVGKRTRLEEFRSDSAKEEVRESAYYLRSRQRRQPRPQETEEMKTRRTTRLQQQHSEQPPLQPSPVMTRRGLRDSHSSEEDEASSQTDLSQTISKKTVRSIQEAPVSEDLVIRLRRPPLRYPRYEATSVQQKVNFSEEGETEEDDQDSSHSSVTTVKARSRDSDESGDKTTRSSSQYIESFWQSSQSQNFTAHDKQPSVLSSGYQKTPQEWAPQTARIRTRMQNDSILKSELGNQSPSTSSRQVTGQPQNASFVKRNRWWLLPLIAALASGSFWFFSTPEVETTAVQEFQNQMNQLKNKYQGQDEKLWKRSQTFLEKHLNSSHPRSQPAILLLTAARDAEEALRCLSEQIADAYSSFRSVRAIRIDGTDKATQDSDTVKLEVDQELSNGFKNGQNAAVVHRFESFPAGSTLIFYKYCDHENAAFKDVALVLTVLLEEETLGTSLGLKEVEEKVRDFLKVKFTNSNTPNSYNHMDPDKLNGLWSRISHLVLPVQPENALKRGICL
In experiment [10] the target is Alpha-bungarotoxin (Bungarus multicinctus) (UniProt P60615). Put plainly: compounds binding labelled alpha-BTX control protein – biochemical, small-molecule microarray, Alexa647 label, 635/667 nm fluorescence, artefact control for SMM control protein annotation, profiling panel (AID 1117). To be noted: alpha-BTX-A647 binding fluorescence, higher = more signal.
Alpha-bungarotoxin (Bungarus multicinctus), sequence (P60615 whole entry, looked up): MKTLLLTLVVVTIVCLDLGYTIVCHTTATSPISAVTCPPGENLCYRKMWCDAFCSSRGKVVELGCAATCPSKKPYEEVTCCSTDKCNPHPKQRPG
The next experiment deals with Albumin (Bos taurus) (UniProt P02769). Put plainly: compounds binding labelled BSA control protein – biochemical, small-molecule microarray, Alexa647 label, 635/667 nm fluorescence, artefact control for SMM control protein annotation, profiling panel (AID 1118).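 Also: score merges 667 nm emission intensity and signal-to-noise per printed compound spot.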 The note with it: BSA-A647 binding, fluorescence 635 nm, higher = more signal.
Albumin (Bos taurus), sequence (P02769 whole entry, looked up): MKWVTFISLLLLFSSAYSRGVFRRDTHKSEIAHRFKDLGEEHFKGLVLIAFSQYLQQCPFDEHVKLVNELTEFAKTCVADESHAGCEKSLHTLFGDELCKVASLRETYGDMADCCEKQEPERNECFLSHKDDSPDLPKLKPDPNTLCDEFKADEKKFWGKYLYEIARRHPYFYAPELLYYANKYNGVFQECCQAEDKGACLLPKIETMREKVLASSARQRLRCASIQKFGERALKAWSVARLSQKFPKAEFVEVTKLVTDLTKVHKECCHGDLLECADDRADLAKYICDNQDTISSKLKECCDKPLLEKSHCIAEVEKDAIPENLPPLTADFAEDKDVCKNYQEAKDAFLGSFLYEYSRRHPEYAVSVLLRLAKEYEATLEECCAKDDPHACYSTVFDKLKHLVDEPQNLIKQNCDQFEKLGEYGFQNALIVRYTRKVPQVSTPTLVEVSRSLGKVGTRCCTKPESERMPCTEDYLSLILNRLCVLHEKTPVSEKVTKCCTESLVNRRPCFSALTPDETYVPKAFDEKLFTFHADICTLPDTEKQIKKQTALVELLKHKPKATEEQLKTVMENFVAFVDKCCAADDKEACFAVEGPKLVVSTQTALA
Experiment [11] in a line: probe aXIP binding to arrayed compounds – biochemical, NeuroSMM set, 635/667 nm fluorescence, primary screen (AID 1119).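 Also: probe is the protein aXip251-270 applied at 1 µg/mL to compound-printed slides; binding of probe to printed compounds measured as 667 nm fluorescence plus signal to noise.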 The note with it: small-molecule microarray, higher = more signal, called active from +8 up or from −8 down.
The nature of experiment [12]: probe aNOTCH3 binding on compound microarray – biochemical, small-molecule microarray, 635/667 nm fluorescence, primary screen (AID 1120).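 Also: probe is a biotin-tagged antibody raised against NOTCH3 rather than NOTCH3 protein; score merges spot fluorescence near 667 nm with spot signal to noise.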 The note with it: higher = more signal.
Experiment [13] in a line: probe aNOTCH2 binding on compound microarray – biochemical, small-molecule microarray, 635/667 nm fluorescence, primary screen (AID 1121).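 Also: score merges feature fluorescence read at 667 nm with its signal to noise.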 To be noted: higher = more signal.
Experiment [14] concerns the target Carbonic anhydrase 2 (Homo sapiens) (UniProt P00918). Put plainly: compounds binding carbonic anhydrase 2 – biochemical, small-molecule microarray, Alexa647-labelled CAII, profiling panel (AID 1122). The note with it: CAII-A647 binding fluorescence, higher = more signal.
The nature of experiment [15]: COS7 lysate on small-molecule microarray, probe aHis, 635 nm (AID 1123).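 Also: z-score combines 667nm fluorescence intensity with signal-to-noise per printed compound spot.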 To be noted: COS7 cell lysate, fluorescence, higher = more signal.
The nature of experiment [16]: probe aLAP1 signal on lysate-treated microarray – cell lysate, small-molecule microarray, COS7 lysate, primary screen (AID 1124).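 Also: lysate comes from COS7 cells expressing LAP1 and is applied at 0.3 µg/mL; score merges spot fluorescence near 667 nm with signal-to-noise over triplicate slides.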 The note with it: probe aLAP1, fluorescence, higher = more signal.
For another experiment, the system named is Sam68 (KHDRBS1). As to the kind of experiment: compounds binding KHDRBS1 protein – biochemical, small-molecule microarray, 635 nm fluorescence, primary screen (AID 1125).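 Also: score merges 667 nm channel intensity with signal to noise over triplicate slides.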 The note with it: higher = more signal.
For experiment [17], the system named is Chordin-like protein 2 (CHRDL2). Put plainly: compounds binding chordin-like 2 – biochemical, small-molecule microarray, 635 nm fluorescence, primary screen (AID 1126).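 Also: printed compound slides probed with Chrdl2 protein at 4 µg/mL for 1 h at 4 C; score merges 667 nm emission intensity with signal to noise over three replicate slides.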 To be noted: fluorescence 635 nm, higher = more signal.
Experiment [18] deals with Concanavalin-A (Canavalia ensiformis) (UniProt P02866). Put plainly: compounds binding concanavalin A lectin – biochemical, small-molecule microarray, Alexa647 label, 635 nm, artefact control for SMM control protein annotation, primary screen (AID 1127).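 Also: z combines 667 nm emission intensity with signal-to-noise across three replicate slides.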 To be noted: ConA-A647 binding fluorescence, higher = more signal.
Concanavalin-A (Canavalia ensiformis), sequence (P02866 whole entry, looked up): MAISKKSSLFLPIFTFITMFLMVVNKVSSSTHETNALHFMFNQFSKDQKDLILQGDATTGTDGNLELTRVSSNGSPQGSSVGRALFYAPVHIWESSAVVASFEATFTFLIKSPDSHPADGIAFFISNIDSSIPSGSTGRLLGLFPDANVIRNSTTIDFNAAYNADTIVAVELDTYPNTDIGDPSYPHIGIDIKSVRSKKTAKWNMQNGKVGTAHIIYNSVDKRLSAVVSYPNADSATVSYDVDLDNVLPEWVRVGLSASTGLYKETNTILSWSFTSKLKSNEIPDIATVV

As for `Cc1ccc(S[C@]2(C(=O)NCCCN(C)C)CC(=O)N(Cc3ccccc3)[C@@H]2c2ccc(CO)cc2I)cc1`, the composite z-score in experiment [1] was 0.544; in experiment [3], -0.941; in [4], 0.453; in experiment [5] it was 0.728; in experiment [6], -0.091; in experiment [7], 0.0756. Further, the composite z-score in experiment [8] is 1.09; in [9], 0.0632; in experiment [10], 0.913; with Albumin (Bos taurus), 0.717; in experiment [12], 0.0762; in [13], -0.0771. Also, the composite z-score is 0.688 in experiment [14]; 2 in experiment [15]; 0.755 in experiment [16]; -0.381 with Sam68 (KHDRBS1); -0.855 in experiment [17]; 0.362 in experiment [18]. The same compound yielded a z-score in experiment [2] of -2.94. Also, the composite Z-score in experiment [11] was 0.35 (inactive).

Take `Cc1ccc(S(=O)(=O)N[C@H]2COC(=O)CC=C[C@H](C)COC(=O)N[C@@H](C)C(=O)CC=C[C@@H]2C)cc1`: the composite z-score was -0.417 in experiment [1]; 1.05 in [3]; -0.643 in [4]; -1.39 in [5]; -0.1 in experiment [6]; -0.0243 in experiment [7]. For the same compound, the composite z-score in experiment [8] was -0.345; in experiment [9], 0.0478; in [10], 0.0411; with Albumin (Bos taurus), -0.0363; in [12], -0.178; in experiment [13], -0.145. Moreover, the composite z-score in experiment [14] is -0.461; in [15], -0.43; in experiment [16] it was -0.314; in the experiment with Sam68 (KHDRBS1), 0.269; in experiment [17], 1.52; in experiment [18], 0.152. Besides, the z-score in experiment [2] was -0.47. For the same compound, the composite Z-score in experiment [11] was -1.01 (inactive).

On to `CO[C@@H]1COC(=O)[C@H](C)NC(=O)CC=C[C@@H](C)[C@H](NS(=O)(=O)c2ccc(C)cc2)COC(=O)CC=C[C@@H]1C`, for which the composite z-score in experiment [1] was -0.232; in [3], 0.46; in [4], -0.356; in experiment [5], -0.239; in experiment [6], -0.0718; in experiment [7], -0.138. Further, the composite z-score in experiment [8] is -0.246; in experiment [9] it was 0.117; in experiment [10], -0.573; with Albumin (Bos taurus), -0.471; in experiment [12], 0.0066; in experiment [13] it was -0.0554. Further, the composite z-score is -0.185 in experiment [14]; 0.0657 in experiment [15]; -0.319 in experiment [16]; -0.354 in the experiment on Sam68 (KHDRBS1); -0.0932 in experiment [17]; -0.809 in [18]. Besides, the z-score in [2] stood at 0.108. Further, the composite Z-score in experiment [11] was 0.237 (inactive).

`C=CCNC(=O)[C@H]1[C@@H]2C(=O)O[C@@H](c3ccccc3)[C@@H](c3ccccc3)N2[C@@H](c2ccccc2OCCO)[C@]12C(=O)N(C(=O)OCCOC)c1ccc(C#CCNC(N)=O)cc12`: the composite z-score in experiment [1] is 0.0146; in [3] it was 0.398; in [4] it was 1.63; in experiment [5] it was 0.559; in experiment [6], -0.124; in experiment [7], -0.0011. In addition, the composite z-score in experiment [8] is 0.672; in [9], 1.23; in experiment [10] it was 1.81; with Albumin (Bos taurus) it was 0.676; in experiment [12], 0.0379; in experiment [13], -0.101. Besides, the composite z-score in experiment [14] was 0.555; in experiment [15] it was 1.94; in experiment [16], 1.3; with Sam68 (KHDRBS1), 1.29; in experiment [17], -0.246; in experiment [18], 1.14. In [2], the z-score is -1.08. Moreover, in experiment [11], the composite Z-score was -0.0888 (inactive).

For the compound `COCCCNC(=O)[C@@]1(Sc2ccc(C)cc2)CC(=O)N(Cc2cc(C(F)(F)F)cc(C(F)(F)F)c2)[C@@H]1c1ccc(CO)cc1I`, the composite z-score in experiment [1] is -0.975; in experiment [3] it was -1.28; in [4] it was -0.0999; in experiment [5] it was 1.14; in experiment [6], -0.147; in experiment [7] it was 0.267. In addition, the composite z-score was 0.942 in [8]; 0.339 in experiment [9]; -0.489 in experiment [10]; -0.306 with Albumin (Bos taurus); -0.227 in experiment [12]; -0.133 in [13]. In addition, the composite z-score in [14] was 0.85; in [15], 0.57; in experiment [16], -0.874; with Sam68 (KHDRBS1), -0.955; in [17], -1.19; in experiment [18], -0.82. This compound came in with a z-score in experiment [2] of -1.22. In [11], the composite Z-score is 0.297 (inactive).

For `CC(C)CN1C(=O)[C@@]2(Cc3ccccc31)c1ccccc1C(=O)N(C1CCCCC1)[C@H]2c1ccc(CO)cc1`, the composite z-score is -0.973 in [1]; -0.841 in experiment [3]; -0.0258 in experiment [4]; 0.644 in [5]; -0.0944 in experiment [6]; -0.0626 in [7]. The composite z-score is 0.697 in experiment [8]; -0.256 in experiment [9]; -1.06 in experiment [10]; -0.436 with Albumin (Bos taurus); -0.0647 in experiment [12]; -0.0433 in experiment [13]. Further, the composite z-score in experiment [14] is 0.781; in [15], 0.878; in [16], 1.23; with Sam68 (KHDRBS1), -0.18; in experiment [17], -1.43; in [18] it was -1.42. The z-score in experiment [2] was -0.192. Also, the composite Z-score in experiment [11] was 0.439 (inactive).
